Reference: PubChem BioAssay
A number with no mark means an inactive call.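 How the source made its calls: active means viability loss from added drug above about 55%, and viability with drug at most 40%, in both replicates (limit read from the data, passing the limit was not always enough); inconclusive means both conditions met in only one replicate; inactive means neither replicate meets both conditions.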

Assay: MRP1 drug-resistance reversers in H69AR cells – cell-based, doxorubicin co-treatment, pilot screen (AID 601)
Settings: H69AR cells + 2 uM doxorubicin, CellTiter-Glo, 72 h; at 10 µM; stronger effect = higher value

Compound | differential viability (reversal) [%]
CCc1nnc(NC(=O)c2ccc(COc3ccc(C)cc3)o2)s1 | -4.93
CC(C)Cn1c(CN2CCN(c3ccccc3F)CC2)nc2c1c(=O)[nH]c(=O)n2C | 8.27
O=C(CN(c1ccc(F)cc1)S(=O)(=O)c1ccc2c(c1)OCCO2)Nc1ccc2c(c1)OCO2 | 4.63
CC1(C)Cc2noc(N)c2C(C)(C)N1O | 14.8
COC(=O)CCn1nnc(-c2cccs2)n1 | 5.5
CCOc1ccc(N(C(C)=O)C2C=CS(=O)(=O)C2)cc1 (stereo unspecified) | 2.48
CS(=O)(=O)N1CCCC(C(=O)NCCCN2CCC(Cc3ccccc3)CC2)C1 (stereo unspecified) | 0.23
Cn1c(=O)cc(OCC(=O)NCCCN2CCN(c3cccc(Cl)c3)CC2)c2ccccc21 | -1.39
CCC(C)NC(=O)c1ccccc1NC(=O)C(C)N(c1ccccc1)S(C)(=O)=O (stereo unspecified) | -7.6
COc1ccc2nc3oc(C(=O)NC4CCN(Cc5ccccc5)CC4)cc3cc2c1 | 1.69
Cc1c(Cl)cccc1N1C(=O)c2ccccc2C1=O | 2.93
O=C(NC1CCCC1)C(c1ccco1)N(Cc1ccccc1)C(=O)c1csnn1 (stereo unspecified) | 1.57
O=C(O)Cn1cc(C(=O)c2ccco2)c2ccccc21 | -4.73
CC(C)(C)Cc1nc(-c2ccccn2)no1 | 7.35
COCC(=O)N(Cc1ccc(OC)cc1)Cc1nc2ccccc2c(=O)[nH]1 | -13.9
CCCN1C(=O)SC(CC(=O)Nc2ccc(Br)cc2)C1=O (stereo unspecified) | 4.58
